Our source for the Percent Effect values is ChEMBL document CHEMBL3988442, “University of Dundee, Small-Polar-MMV Screening Library” (2021).

In one assay the target is T1, Aspartate--tRNA(Asp/Asn) ligase (Mycobacterium tuberculosis (strain ATCC 25618 / H37Rv)) (UniProt P9WFW3). Further: in the data most compounds retested in dose-response had high values.
T1 sequence (whole entry): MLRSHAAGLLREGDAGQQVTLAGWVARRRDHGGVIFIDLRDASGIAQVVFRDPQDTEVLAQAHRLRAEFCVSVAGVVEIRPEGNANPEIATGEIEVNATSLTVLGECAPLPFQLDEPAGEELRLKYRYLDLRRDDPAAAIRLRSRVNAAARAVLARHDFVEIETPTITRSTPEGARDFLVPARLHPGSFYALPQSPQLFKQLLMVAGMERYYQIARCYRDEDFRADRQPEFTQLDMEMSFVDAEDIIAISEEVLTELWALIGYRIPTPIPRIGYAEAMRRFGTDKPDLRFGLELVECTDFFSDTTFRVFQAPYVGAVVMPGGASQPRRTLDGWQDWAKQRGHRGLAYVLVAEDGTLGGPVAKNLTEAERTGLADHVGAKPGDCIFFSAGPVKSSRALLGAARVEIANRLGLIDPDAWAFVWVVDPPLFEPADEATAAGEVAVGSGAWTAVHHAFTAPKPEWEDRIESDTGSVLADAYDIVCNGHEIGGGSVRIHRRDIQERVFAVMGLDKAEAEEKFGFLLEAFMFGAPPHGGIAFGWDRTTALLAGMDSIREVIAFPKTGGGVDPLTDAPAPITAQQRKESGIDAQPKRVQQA
Nature of the assay: Assay for Asp RNA synthetase-1 from Mycobacterium tuberculosis. The format is functional. The conditions noted are these: 30 µM. Details: scale not given: direction of the effect not stated beside the values.
Take `O=C(CCCc1ncc(-c2ccccc2)o1)N1CCN(CCO)CC1`: the Percent Effect is -1.6%.

For `CCC1CN(C(=O)c2ccc(Cl)cc2O)CCN1C(C)C` (stereo not given), the Percent Effect was -3.56%.

Take `CN(CCc1ccccc1)c1cnn(CC(=O)N2CCSCC2)c(=O)c1`: the Percent Effect was 8.28%.

In the case of `CC(C)N(C)Cc1nnc2n1CCCN(C(=O)c1ccco1)C2`, the Percent Effect was 1.27%.

With `CNS(=O)(=O)c1ccc(C(=O)N2CCCC2Cc2ccccc2)o1` (stereo not given), the Percent Effect is -3.06%.

On to `CN1CCC/C1=N\S(=O)(=O)c1ccc(NC(=O)c2ccc(F)cc2)cc1`, for which the Percent Effect came to 4.61%.

In the case of `CCCN1CCCn2nc(CNS(=O)(=O)c3cccc(C#N)c3)cc2C1`, the Percent Effect is -1.36%.

For the compound `Cc1nc(C)n(CC2CCCN2CC(=O)NCc2ccco2)n1` (stereo not given), the Percent Effect is 4.57%.

As to `Cc1nc(NCCc2ccc(Cl)cc2)cc(C(=O)N2CCCCC2)n1`, the Percent Effect came out at 12.4%.

Consider `CC(=O)Nc1nc(C(=O)N2CCCC(n3ccnc3)C2)cs1` (stereo not given), for which the Percent Effect is -1.21%.

Consider `CC(C)c1nccn1-c1cccc(C2CCCN2S(=O)(=O)N(C)C)n1` (stereo not given), for which the Percent Effect is 8.78%.

Take `CCN(CC)C1CCN(C(=O)NCc2nncn2CC)CC1`: the Percent Effect is -0.573%.

Take `CCS(=O)(=O)c1ncc(CN(C)Cc2ccccn2)n1CCOC`: the Percent Effect came to 0.893%.

Consider `CC1CN(CC(=O)Nc2nncs2)CCN1Cc1nccn1C` (stereo not given), for which the Percent Effect came to 4.22%.

Consider `Cc1cnn(CC2CCCN2C(=O)c2ccc3cc[nH]c3c2)c1` (stereo not given), for which the Percent Effect was -4.26%.

As to `CCC(CNC(=O)Nc1cnn(CC)c1)N1CCCC1` (stereo not given), the Percent Effect was -2.08%.

For the compound `COc1cc(CNc2cnn(C)c2)cc2c1OCCO2`, the Percent Effect is -1.79%.

Regarding `O=C(c1ccncc1F)N1CCc2ncnc(-c3ccncc3)c2CC1`, the Percent Effect worked out at 3.59%.

As for `CN(C)C(C(=O)N1CCC(N2CCSCC2)CC1)c1ccccc1F` (stereo not given), the Percent Effect is -8.47%.

As for `Cn1cnnc1C1CCCN(C(=O)c2ccccc2Cl)C1` (stereo not given), the Percent Effect came to 1.15%.

For `CN(C)C(=O)CN1C[C@@H]2CC[C@H](C1)N(Cc1cc(F)ccc1F)C2`, the Percent Effect was -0.16%.

Turning to `O=C1NC(c2ccccc2)=N[C@@]12CC[C@@H]1CN(Cc3ccccc3)C[C@@H]12`, the Percent Effect was 0.728%.

For `CS(=O)(=O)N1CCC[C@]2(C[C@@H](Oc3ncccc3F)CO2)C1`, the Percent Effect stood at 7.67%.

With `Cc1ccccc1CS(=O)(=O)CC(=O)NC1CCCCNC1=O` (stereo not given), the Percent Effect is -3.58%.

On to `Cc1nc(CN2CCn3cc(CNC(=O)C4CCC4)nc3C2)cs1`, for which the Percent Effect came to 11%.

`CCN1CCN(C2CCN(Cc3ncc(C(C)(C)C)o3)CC2)C1=O`: the Percent Effect was -3.69%.

With `CNc1nc2c(s1)C(c1c(Cl)cccc1Cl)CC(=O)N2` (stereo not given), the Percent Effect was 50.9%.

As to `Cc1nccnc1N1CCC2(CCCN(C3CCOCC3)C2=O)C1` (stereo not given), the Percent Effect is -1.21%.

Take `O=C(COc1ccc2c(c1)CCC2)N1CCOCC1c1ncon1` (stereo not given): the Percent Effect is -4.77%.

Take `O=C(CN1CC(n2cccn2)C1)NCCc1c[nH]c2ccccc12`: the Percent Effect was -0.903%.

With `O=C(CSc1ccc2c(c1)OCCO2)NS(=O)(=O)C1CCCCC1`, the Percent Effect is 1.67%.

With `NC(=O)C(CNC(=O)COCC(F)(F)F)Cc1ccc(F)cc1` (stereo not given), the Percent Effect was 0.689%.

For the compound `CCc1ncnc2c1CCN(Cc1ccccn1)CC2`, the Percent Effect was found to be 0.378%.

With `COC(=O)c1ccc(N2CCN(C(=O)c3cc(C)on3)C(C)C2)cc1` (stereo not given), the Percent Effect was 5.2%.

As to `CC(=O)Nc1nc(C(=O)Nc2ccc(F)cc2)cs1`, the Percent Effect was -0.259%.

In the case of `CC(OCC1CC1)C(=O)N1CCCN(Cc2nccn2C)CC1` (stereo not given), the Percent Effect was found to be 7.9%.

Consider `CSc1ccc(Cl)c(C(=O)N2CCCC(CNS(C)(=O)=O)C2)c1` (stereo not given), for which the Percent Effect came to 2.82%.

For `COc1cccc(CC(=O)N2CCc3ncnc(NC(C)C)c3CC2)c1`, the Percent Effect was -0.351%.

On to `Cc1nn(C)c(Cl)c1C1CCCN1C(=O)c1nccnc1N` (stereo not given), for which the Percent Effect is -0.929%.

Take `Cc1nc(CN(C)C2CCCN(c3cccnn3)C2)no1` (stereo not given): the Percent Effect was -6.37%.

The target of the next assay is Shiga toxin 2 (Escherichia coli O157:H7) (UniProt P09385+P09386). Nature of the assay: E. coli 0.157:H7 Shiga Toxin SOP - stx2 screening assay. The format is functional. Details: scale not given: direction of the effect not stated beside the values. The note with it: 30 µM.
As to `O=C(CCCc1ncc(-c2ccccc2)o1)N1CCN(CCO)CC1`, the Percent Effect was -44.5%.

As for `CCC1CN(C(=O)c2ccc(Cl)cc2O)CCN1C(C)C` (stereo not given), the Percent Effect came out at 5.13%.

For `CN(CCc1ccccc1)c1cnn(CC(=O)N2CCSCC2)c(=O)c1`, the Percent Effect is -15.1%.

As to `CC(C)N(C)Cc1nnc2n1CCCN(C(=O)c1ccco1)C2`, the Percent Effect is -12.8%.

For the compound `CNS(=O)(=O)c1ccc(C(=O)N2CCCC2Cc2ccccc2)o1` (stereo not given), the Percent Effect was 18.2%.

With `CN1CCC/C1=N\S(=O)(=O)c1ccc(NC(=O)c2ccc(F)cc2)cc1`, the Percent Effect was -109%.

Regarding `CCCN1CCCn2nc(CNS(=O)(=O)c3cccc(C#N)c3)cc2C1`, the Percent Effect was determined as 28.5%.

`Cc1nc(C)n(CC2CCCN2CC(=O)NCc2ccco2)n1` (stereo not given): the Percent Effect is -5.68%.

Turning to `Cc1nc(NCCc2ccc(Cl)cc2)cc(C(=O)N2CCCCC2)n1`, the Percent Effect was -69.6%.

Consider `CC(=O)Nc1nc(C(=O)N2CCCC(n3ccnc3)C2)cs1` (stereo not given), for which the Percent Effect is 0.121%.

On to `CC(C)c1nccn1-c1cccc(C2CCCN2S(=O)(=O)N(C)C)n1` (stereo not given), for which the Percent Effect was 0.999%.

As for `CCN(CC)C1CCN(C(=O)NCc2nncn2CC)CC1`, the Percent Effect was -26%.

For the compound `CCS(=O)(=O)c1ncc(CN(C)Cc2ccccn2)n1CCOC`, the Percent Effect is 6.2%.

Consider `CC1CN(CC(=O)Nc2nncs2)CCN1Cc1nccn1C` (stereo not given), for which the Percent Effect turned out to be 12.1%.

In the case of `Cc1cnn(CC2CCCN2C(=O)c2ccc3cc[nH]c3c2)c1` (stereo not given), the Percent Effect turned out to be 1.09%.

For the compound `CCC(CNC(=O)Nc1cnn(CC)c1)N1CCCC1` (stereo not given), the Percent Effect came to 1.4%.

On to `COc1cc(CNc2cnn(C)c2)cc2c1OCCO2`, for which the Percent Effect stood at 7.95%.

In the case of `O=C(c1ccncc1F)N1CCc2ncnc(-c3ccncc3)c2CC1`, the Percent Effect was -0.901%.

Take `CN(C)C(C(=O)N1CCC(N2CCSCC2)CC1)c1ccccc1F` (stereo not given): the Percent Effect was -3.63%.

Take `Cn1cnnc1C1CCCN(C(=O)c2ccccc2Cl)C1` (stereo not given): the Percent Effect was 22.4%.

As to `CN(C)C(=O)CN1C[C@@H]2CC[C@H](C1)N(Cc1cc(F)ccc1F)C2`, the Percent Effect was -37.1%.

Take `O=C1NC(c2ccccc2)=N[C@@]12CC[C@@H]1CN(Cc3ccccc3)C[C@@H]12`: the Percent Effect is -14.6%.

As for `CS(=O)(=O)N1CCC[C@]2(C[C@@H](Oc3ncccc3F)CO2)C1`, the Percent Effect was -11.6%.

In the case of `Cc1ccccc1CS(=O)(=O)CC(=O)NC1CCCCNC1=O` (stereo not given), the Percent Effect is -14.7%.

As for `Cc1nc(CN2CCn3cc(CNC(=O)C4CCC4)nc3C2)cs1`, the Percent Effect is -50.1%.

On to `CCN1CCN(C2CCN(Cc3ncc(C(C)(C)C)o3)CC2)C1=O`, for which the Percent Effect was 6.2%.

For `CNc1nc2c(s1)C(c1c(Cl)cccc1Cl)CC(=O)N2` (stereo not given), the Percent Effect stood at 5.63%.

Turning to `Cc1nccnc1N1CCC2(CCCN(C3CCOCC3)C2=O)C1` (stereo not given), the Percent Effect is -27.2%.

Consider `O=C(COc1ccc2c(c1)CCC2)N1CCOCC1c1ncon1` (stereo not given), for which the Percent Effect came out at 22.5%.

Regarding `O=C(CN1CC(n2cccn2)C1)NCCc1c[nH]c2ccccc12`, the Percent Effect is -2.74%.

Consider `O=C(CSc1ccc2c(c1)OCCO2)NS(=O)(=O)C1CCCCC1`, for which the Percent Effect was -14%.

For `NC(=O)C(CNC(=O)COCC(F)(F)F)Cc1ccc(F)cc1` (stereo not given), the Percent Effect turned out to be 4.66%.

On to `CCc1ncnc2c1CCN(Cc1ccccn1)CC2`, for which the Percent Effect is -29.9%.

As to `COC(=O)c1ccc(N2CCN(C(=O)c3cc(C)on3)C(C)C2)cc1` (stereo not given), the Percent Effect was 23.5%.

With `CC(=O)Nc1nc(C(=O)Nc2ccc(F)cc2)cs1`, the Percent Effect was -5.87%.

As for `CC(OCC1CC1)C(=O)N1CCCN(Cc2nccn2C)CC1` (stereo not given), the Percent Effect is -20.4%.

Turning to `CSc1ccc(Cl)c(C(=O)N2CCCC(CNS(C)(=O)=O)C2)c1` (stereo not given), the Percent Effect is -37.8%.

In the case of `COc1cccc(CC(=O)N2CCc3ncnc(NC(C)C)c3CC2)c1`, the Percent Effect was -3.19%.

With `Cc1nn(C)c(Cl)c1C1CCCN1C(=O)c1nccnc1N` (stereo not given), the Percent Effect amounted to 22.4%.

For `Cc1nc(CN(C)C2CCCN(c3cccnn3)C2)no1` (stereo not given), the Percent Effect is -10.7%.
